Laboratory results taken from article PMC10313818.

Experiments:
[1] = target: 60 kDa heat shock protein, mitochondrial (UniProt P10809); test: cross-link between two proteins; cross-linking mass spectrometry
[2] = target: ADP/ATP translocase 3 (UniProt P12236); test: cross-link between two proteins; co-fractionation; cross-linking mass spectrometry
Sequence of ADP/ATP translocase 3 (P12236 whole entry): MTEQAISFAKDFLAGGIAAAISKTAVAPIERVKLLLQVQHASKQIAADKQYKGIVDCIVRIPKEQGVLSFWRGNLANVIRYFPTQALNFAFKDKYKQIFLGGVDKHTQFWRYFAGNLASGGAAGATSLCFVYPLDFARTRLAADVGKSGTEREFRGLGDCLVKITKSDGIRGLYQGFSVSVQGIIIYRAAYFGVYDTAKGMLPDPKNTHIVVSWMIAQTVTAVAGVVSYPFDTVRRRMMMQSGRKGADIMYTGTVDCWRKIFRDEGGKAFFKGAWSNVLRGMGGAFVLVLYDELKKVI

Substance | listed as a hit [1] | listed as a hit [2]
Putative GTP-binding protein 6, O43824 | yes | 
ADP/ATP translocase 2, P05141 |  | yes
